Compounds with a hit are over-represented: about 12% of the library has one in this group of screens.
SARS PLpro yeast: qHTS of Yeast-based Assay for SARS-CoV PLP; S. cerevisiae expressing SARS-CoV PLpro, growth rescue; AID 485353, 2010; actives 0.19% (n = 330,000); Potency, µM (series often up to 32.9 µM), inactives show top-dose activity, positive = growth rescue, usual class: activators; also: potency is read from the fitted curve at half-maximal effect; 0% is about no effect; nearly all actives have a fitted effect of over 55% in size
CHX counter: Cycloheximide Counterscreen for Small Molecule Inhibitors of Shiga Toxin; cell reporter, cycloheximide protein synthesis inhibition counterscreen; max response, %; actives 12% (n = 300,000); AID 2314, 2010; in the data active = max response mostly above about 13%, no sharp cut-off; inactive = mostly below about 14%; also: read at 38.3 µM for the half of the compounds with a filed dose; 0% is about no effect
Shiga inhibitor: A qHTS for Small Molecule Inhibitors of Shiga Toxin; Vero cells, Shiga toxin protein synthesis inhibition reporter; inhibition, % at 38.7 µM; actives 9.2% (n = 290,000); AID 2315, 2010; in the data active = inhibition mostly above about 28%, no sharp cut-off; inactive = mostly below about 43%; also: 0% is about no effect
NS1 function inh: qHTS Assay for Inhibitors of Influenza NS1 Protein Function; Potency, µM (top dose mostly 46.1 µM), for inactives: top-dose activity, positive = more growth; actives 0.4% (n = 270,000); AID 2326, 2010; also: potency is read from the fitted curve at half-maximal effect; actives are rising curves; nearly all actives have a fitted effect of over 50% in size
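OD600 was taken as the measure of yeast growth restored by compound in an NS1-expressing S. cerevisiae strain. Cells had been washed out of glucose medium and diluted 1:100 into galactose -URA medium, pH 6.0.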
* = called active by the depositor. Unless noted, calls follow the shape of the full dose curve.

c1csc(-c2nc(N3CCCCC3)no2)c1 was read as SARS PLpro yeast 0.1%, CHX counter 37.3*, Shiga inhibitor 82.4* and NS1 function inh -4.8%.
`O=C(Nc1ccc(Cl)cc1)Nc1ccccc1Sc1ncc([N+](=O)[O-])s1` gave SARS PLpro yeast -10.3%, CHX counter 33.7*, Shiga inhibitor 62.9* and NS1 function inh -42.8%.
Screening CCCNC(=O)N1CCC(C(=O)c2cccc(F)c2)CC1 returned SARS PLpro yeast -8.9%, CHX counter 3.4, Shiga inhibitor 43.3 and NS1 function inh 0.9%.
`Cc1cc(C)nc(N2CCCC(C(=O)NC(C)C)C2)n1` (stereo not drawn) gave SARS PLpro yeast -0.9%, CHX counter -1.5, Shiga inhibitor 4.8 and NS1 function inh -2.2%.
O=c1cc(-c2cccc(-c3ccc(C(F)(F)F)cc3)c2)c2cc3c(cc2o1)OCO3 was read as CHX counter 8.5 and Shiga inhibitor inactive.
O=C(Cn1cc(C(=O)C(F)(F)F)c2ccccc21)NCc1ccco1 was read as SARS PLpro yeast -0.8%, CHX counter 46.7* and Shiga inhibitor 53.3.
For COc1cccc(/C=C/C(=O)c2ccc(NS(=O)(=O)c3ccc(C)cc3)cc2)c1 the results were SARS PLpro yeast 5.7%, CHX counter -1.6, Shiga inhibitor -14.3 and NS1 function inh 2.4%.
For CCC(C)(C)NC(=O)C(c1cccc(OC)c1OC)N(CCOC)C(=O)CCC(=O)Nc1cc(C)on1 (stereo not drawn) the results were SARS PLpro yeast 0.8%, CHX counter -1.0, Shiga inhibitor -5.3 and NS1 function inh -1.8%.
CCCCC1=CC2=CC(=O)C(C)(OC(=O)CC)C(=O)C2=CN1CCc1ccc(Br)cc1 (stereo not drawn) was read as SARS PLpro yeast 3.3%, CHX counter -4.3, Shiga inhibitor -2.0 and NS1 function inh 6.3%.
For N#Cc1ccccc1NC(=O)CNc1ccc(Cl)c(C(F)(F)F)c1 the results were SARS PLpro yeast -11.5%, CHX counter -1.7, Shiga inhibitor -7.6 and NS1 function inh -7.1%.
`c1ccc(-c2cc(N3CCOCC3)nc(-c3ccccc3)n2)cc1` gave SARS PLpro yeast inconclusive, CHX counter 3.2, Shiga inhibitor -10.6 and NS1 function inh -8.3%.
O=C(NCc1csc(-c2ccccc2)n1)c1cc(F)cc2c1OCOC2 was read as SARS PLpro yeast -0.1%, CHX counter 45.2*, Shiga inhibitor 82.7* and NS1 function inh -9.6%.
`CC(Oc1cccc(Br)c1)C(=O)N1CCCN(C)CC1` (stereo not drawn) gave SARS PLpro yeast 13.3%, CHX counter 0.5, Shiga inhibitor 24.2 and NS1 function inh 17.5%.
COc1ccc(C2OC(=O)CC2C(=O)NCc2ccc(Cl)cc2)cc1OC (stereo not drawn) was read as SARS PLpro yeast -0.5%, CHX counter 34.0* and Shiga inhibitor 84.6*.
Screening CCc1ccccc1NC(=S)N(Cc1ccco1)C(C)c1cccs1 (stereo not drawn) returned SARS PLpro yeast -0.6%, CHX counter 9.7 and Shiga inhibitor -3.1.
For CSCCCNC(=S)Nc1ccc(N2CCOCC2)cc1 the results were SARS PLpro yeast 1.3%, CHX counter -1.4 and Shiga inhibitor -3.2.
O=C(/C=C/c1ccccc1)N1CCOCC1 was read as SARS PLpro yeast -2.1%, CHX counter 13.7, Shiga inhibitor 6.4 and NS1 function inh -2.8%.
COc1ccc(OCCCC(=O)Nc2cccc(C(C)=O)c2)cc1 was read as SARS PLpro yeast -36.7%, CHX counter -1.7, Shiga inhibitor -3.8 and NS1 function inh -7.7%.
Screening CCOC(=O)c1cn2nc(Oc3cccc(F)c3)ccc2n1 returned SARS PLpro yeast -2.1%, CHX counter 31.3*, Shiga inhibitor 48.6 and NS1 function inh -30.7%.
For Cc1c(NS(=O)(=O)c2ccc(Br)cc2)c(=O)n(-c2ccccc2)n1C the results were SARS PLpro yeast 8.9%, CHX counter 16.7*, Shiga inhibitor 17.6 and NS1 function inh 3.7%.
For COc1ccc(C2/C=C\CN(C(=O)c3ccccc3)C(C)C(=O)N2Cc2ccc(F)cc2)cc1 (stereo not drawn) the results were CHX counter -0.3 and Shiga inhibitor -13.8.
`O=C(OCc1nnc(-c2ccccc2)o1)c1cc(Cl)ccc1[N+](=O)[O-]` gave SARS PLpro yeast -23.1%, CHX counter 31.2*, Shiga inhibitor 56.9 and NS1 function inh -3.2%.
`CSCCC(NC(=O)c1ccco1)c1nc2ccccc2[nH]1` (stereo not drawn) gave SARS PLpro yeast 0.0%, CHX counter 0.9, Shiga inhibitor 12.4 and NS1 function inh -3.7%.
CCN(CC)c1ccc(/C=C(\C#N)C(N)=S)cc1 was read as SARS PLpro yeast 0.8%, CHX counter 24.7*, Shiga inhibitor 39.0 and NS1 function inh -1.8%.
For Cc1nn(-c2ccccc2)c(Cl)c1/C=N/NC(=O)CNC(=O)c1ccccc1Cl the results were SARS PLpro yeast 4.8%, CHX counter 18.2*, Shiga inhibitor 22.6 and NS1 function inh 1.2%.
Screening CC1=C(/C=C/C(C)=C/C=C/C(C)=C\C(=O)O)C(C)(C)CCC1 returned NS1 function inh -7.2%.
For CCC(C)(C(=O)NC1CCCC1)N(C)C(=O)c1ccccn1 (stereo not drawn) the results were SARS PLpro yeast 0.9%, CHX counter 0.7 and Shiga inhibitor -14.6.
Screening COC(=O)c1sccc1NC(=O)C1C2C=CC(C2)C1C(=O)O (stereo not drawn) returned SARS PLpro yeast -5.0%, CHX counter -6.4, Shiga inhibitor -2.2 and NS1 function inh 0.5%.
Cn1c(SCc2cccc3ccccc23)nnc1-c1ccco1 was read as SARS PLpro yeast -24.1%, CHX counter 6.2, Shiga inhibitor 6.2 and NS1 function inh -62.8%.
`Cc1ccccc1NC(=S)NNC(=O)c1csc2c1CCC(C)C2` (stereo not drawn) gave SARS PLpro yeast -4.7%, CHX counter 34.5*, Shiga inhibitor 78.3* and NS1 function inh -14.4%.
Screening COc1ccc(OCC2CCNCC2)cc1 returned SARS PLpro yeast -2.5%, CHX counter 32.9*, Shiga inhibitor 38.7* and NS1 function inh 6.4%.
`Cc1ccc(NC(=O)C(=O)c2ccc(C)cc2)cc1` gave SARS PLpro yeast 2.3%, CHX counter 56.7*, Shiga inhibitor 66.6 and NS1 function inh -2.9%.
For CCNC(=O)CCCOc1ccc(Cl)cc1Cl the results were SARS PLpro yeast -1.4%, CHX counter 28.8*, Shiga inhibitor 53.9* and NS1 function inh -52.2%.
For COc1ccc(C(=O)NCC(C)C)c(OC)c1 the results were SARS PLpro yeast 5.0%, CHX counter 11.7, Shiga inhibitor 14.9 and NS1 function inh 0.8%.
COc1ccc(C2=CSC(/N=C/c3ccc(F)cc3)=NN2)cc1 was read as SARS PLpro yeast inconclusive, CHX counter 30.4*, Shiga inhibitor -4.3 and NS1 function inh -26.2%.
For COc1nc(-c2ccc(Cl)cc2)nnc1C the results were SARS PLpro yeast -0.2%, CHX counter 14.9*, Shiga inhibitor 10.4 and NS1 function inh -1.7%.
`COc1ccc(CCNC(=O)Cn2nnc(C(=O)Nc3cc(C)ccc3C)c2N)cc1OC` gave SARS PLpro yeast -2.6%, CHX counter -10.4, Shiga inhibitor -5.9 and NS1 function inh 13.3%.
For COc1ccc(-n2c(COc3cccc4ccccc34)nnc2SCC(=O)NCc2ccco2)cc1 the results were SARS PLpro yeast 1.1%, CHX counter 25.3*, Shiga inhibitor 67.5 and NS1 function inh inconclusive.
